About 2,000 (36%) of roughly 5,500 compounds were called active. About 18% were inconclusive and are not listed. Cut-off read from the data, not from the text of the source: active = normalized growth mostly below about 0.91 (no sharp cut-off); inconclusive = no clear call, values can overlap the other calls; inactive = mostly above about 0.92. The list shows a part of the results.
Assay: chemical genetic growth profiling, strain panel (AID 1159580);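 note: tested at 20 µM; growth read once vehicle control cultures reached saturation at 30 °C; 1 = growth at the plate median or of vehicle wells; lower values mean less growth of the strain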
Conditions: growth OD

Measured: normalized growth

Cc1cc(-c2ccccc2)nnc1NCCN1CCOCC1
inactive: S. cerevisiae deletion strains, locus YJR075W, strain HOC1, active compounds read low 0.997 | S. cerevisiae deletion strains, locus YKL009W, strain mrt4, active compounds read low 1.08 | S. cerevisiae deletion strains, locus YKL068W, active compounds read low 0.969 | S. cerevisiae deletion strains, locus YKL085W, strain MDH1 (second series), active compounds read low 1 | S. cerevisiae deletion strains, locus YKL085W, strain MDH1, active compounds read low 1 | S. cerevisiae deletion strains, locus YKL160W, strain elf1, active compounds read low 0.966 | S. cerevisiae deletion strains, locus YKL190W, strain CNB1, active compounds read low 1 | S. cerevisiae deletion strains, locus YKR001C, strain vps1, active compounds read low 0.98 | S. cerevisiae deletion strains, locus YKR026C, strain gcn3, active compounds read low 0.995 | S. cerevisiae deletion strains, locus YKR091W, strain srl3, active compounds read low 0.995 | S. cerevisiae deletion strains, locus YLL001W, strain dnm1, active compounds read low 0.976 | S. cerevisiae deletion strains, locus YLL026W, active compounds read low 0.992 | S. cerevisiae deletion strains, locus YLL041C, strain sdh2, active compounds read low 0.988 | S. cerevisiae deletion strains, locus YLR027C, strain aat2, active compounds read low 0.989 | S. cerevisiae deletion strains, locus YLR039C, strain RIC1, active compounds read low 0.999 | S. cerevisiae deletion strains, locus YLR058C, strain SHM2, active compounds read low 1.01 | S. cerevisiae deletion strains, locus YLR102C, strain apc9, active compounds read low 0.968 | S. cerevisiae deletion strains, locus YLR113W, strain HOG1, active compounds read low 0.964 | S. cerevisiae deletion strains, locus YLR221C, strain rsa3, active compounds read low 0.989 | S. cerevisiae deletion strains, locus YLR258W, strain gsy2, active compounds read low 0.995 | S. cerevisiae deletion strains, locus YLR262C, strain YPT6 (second series), active compounds read low 0.98 | S. cerevisiae deletion strains, locus YLR262C, strain YPT6, active compounds read low 1.04 | S. cerevisiae deletion strains, locus YLR268W, strain sec22, active compounds read low 0.946 | S. cerevisiae deletion strains, locus YLR320W, strain mms22, active compounds read low 0.984 | S. cerevisiae deletion strains, locus YLR330W, strain CHS5, active compounds read low 0.999 | S. cerevisiae deletion strains, locus YLR342W, strain FKS1 (second series), active compounds read low 1.07 | S. cerevisiae deletion strains, locus YLR342W, strain FKS1, active compounds read low 0.983 | S. cerevisiae deletion strains, locus YLR357W, strain rsc2, active compounds read low 0.975 | S. cerevisiae deletion strains, locus YLR370C, strain arc18, active compounds read low 0.986 | S. cerevisiae deletion strains, locus YLR371W, strain rom2, active compounds read low 0.967 | S. cerevisiae deletion strains, locus YLR384C, strain iki3, active compounds read low 0.976 | S. cerevisiae deletion strains, locus YLR418C, strain cdc73, active compounds read low 0.998 | S. cerevisiae deletion strains, locus YML016C, strain PPZ1, active compounds read low 1.02 | S. cerevisiae deletion strains, locus YML032C, strain rad52, active compounds read low 0.974 | S. cerevisiae deletion strains, locus YML120C, strain ndi1, active compounds read low 0.972 | S. cerevisiae deletion strains, locus YML124C, strain tub3, active compounds read low 0.978 | S. cerevisiae deletion strains, locus YMR058W, strain fet3, active compounds read low 0.988 | S. cerevisiae deletion strains, locus YMR078C, strain ctf18, active compounds read low 0.978 | S. cerevisiae deletion strains, locus YMR125W, strain sto1, active compounds read low 0.972 | S. cerevisiae deletion strains, locus YMR129W, active compounds read low 0.989 | S. cerevisiae deletion strains, locus YMR205C, strain PFK2, active compounds read low 0.965 | S. cerevisiae deletion strains, locus YMR223W, strain ubp8, active compounds read low 1.02 | S. cerevisiae deletion strains, locus YMR231W, strain pep5, active compounds read low 0.998 | S. cerevisiae deletion strains, locus YMR263W, strain SAP30, active compounds read low 0.997 | S. cerevisiae deletion strains, locus YMR307W, strain GAS1, active compounds read low 1.04 | S. cerevisiae deletion strains, locus YNL067W, strain RPL9B, active compounds read low 0.985 | S. cerevisiae deletion strains, locus YNL071W, strain lat1, active compounds read low 0.987 | S. cerevisiae deletion strains, locus YNL128W, strain TEP1, active compounds read low 0.995 | S. cerevisiae deletion strains, locus YNL153C, strain GIM3, active compounds read low 1.01 | S. cerevisiae deletion strains, locus YNL183C, strain NPR1, active compounds read low 0.931 | S. cerevisiae deletion strains, locus YNL209W, strain ssb2, active compounds read low 0.991 | S. cerevisiae deletion strains, locus YNL233W, strain BNI4, active compounds read low 1.01 | S. cerevisiae deletion strains, locus YNL248C, strain rpa49, active compounds read low 0.985 | S. cerevisiae deletion strains, locus YNL250W, strain rad50, active compounds read low 0.98 | S. cerevisiae deletion strains, locus YNL271C, strain bni1, active compounds read low 0.968 | S. cerevisiae deletion strains, locus YNL298W, strain CLA4, active compounds read low 0.977 | S. cerevisiae deletion strains, locus YNL307C, strain MCK1, active compounds read low 0.993 | S. cerevisiae deletion strains, locus YNL322C, strain KRE1 (second series), active compounds read low 0.981 | S. cerevisiae deletion strains, locus YNL322C, strain KRE1, active compounds read low 0.994 | S. cerevisiae deletion strains, locus YNR049C, strain mso1, active compounds read low 0.982 | S. cerevisiae deletion strains, locus YNR052C, strain pop2, active compounds read low 0.973 | S. cerevisiae deletion strains, locus YOL006C, strain TOP1, active compounds read low 0.959 | S. cerevisiae deletion strains, locus YOL012C, strain htz1 0.852 | S. cerevisiae deletion strains, locus YOL147C, strain pex11, active compounds read low 0.977 | S. cerevisiae deletion strains, locus YOR001W, strain rrp6, active compounds read low 0.986 | S. cerevisiae deletion strains, locus YOR061W, strain CKA2, active compounds read low 1.01 | S. cerevisiae deletion strains, locus YOR069W, strain VPS5, active compounds read low 1.01 | S. cerevisiae deletion strains, locus YOR070C, strain gyp1, active compounds read low 0.993 | S. cerevisiae deletion strains, locus YOR080W, strain dia2, active compounds read low 0.987 | S. cerevisiae deletion strains, locus YOR083W, strain WHI5, active compounds read low 0.968 | S. cerevisiae deletion strains, locus YOR106W, strain vam3, active compounds read low 0.961 | S. cerevisiae deletion strains, locus YOR136W, strain idh2, active compounds read low 0.978 | S. cerevisiae deletion strains, locus YOR144C, strain elg1, active compounds read low 0.967 | S. cerevisiae deletion strains, locus YOR184W, strain ser1, active compounds read low 0.982 | S. cerevisiae deletion strains, locus YOR231W, strain MKK1, active compounds read low 0.971 | S. cerevisiae deletion strains, locus YOR265W, strain rbl2, active compounds read low 0.995 | S. cerevisiae deletion strains, locus YOR270C, strain vph1, active compounds read low 0.965 | S. cerevisiae deletion strains, locus YOR290C, strain snf2, active compounds read low 0.991 | S. cerevisiae deletion strains, locus YOR316C, strain cot1, active compounds read low 0.953 | S. cerevisiae deletion strains, locus YPL051W, strain arl3, active compounds read low 0.985 | S. cerevisiae deletion strains, locus YPL055C, strain LGE1, active compounds read low 1 | S. cerevisiae deletion strains, locus YPL078C, strain atp4, active compounds read low 0.989 | S. cerevisiae deletion strains, locus YPL106C, strain sse1, active compounds read low 0.959 | S. cerevisiae deletion strains, locus YPL240C, strain hsp82, active compounds read low 1 | S. cerevisiae deletion strains, locus YPL241C, strain CIN2, active compounds read low 1.01 | S. cerevisiae deletion strains, locus YPL256C, strain CLN2, active compounds read low 0.945 | S. cerevisiae deletion strains, locus YPR119W, strain clb2, active compounds read low 0.98 | S. cerevisiae deletion strains, locus YPR141C, strain kar3, active compounds read low 0.971 | S. cerevisiae deletion strains, locus YPR163C, strain tif3, active compounds read low 0.982 | S. cerevisiae deletion strains, locus YPR167C, strain met16, active compounds read low 0.97 | S. cerevisiae deletion strains, strain wtn01, active compounds read low 0.982 | S. cerevisiae strains, strain wild type, active compounds read low 1.01
